Laboratory results from ChEMBL document CHEMBL3433997, “St. Jude Leishmania screening dataset” (2016).

Experiments:
Format in all cases: functional
[1] = molecular target: Solute carrier family 2, facilitated glucose transporter member 1 (Homo sapiens) (UniProt P11166); assay: ST_JUDE_LEISH: Cytotoxicity at 2uM final concentration against transgenic Leishmania Mexicana promastigotes LmGLUT1 that are glucose transport deficient and complemented with the human glucose transporter GLUT1. Activity is measured by DNA content using SYBR green in vitro
Sequence of Solute carrier family 2, facilitated glucose transporter member 1 (Homo sapiens) (P11166 whole entry): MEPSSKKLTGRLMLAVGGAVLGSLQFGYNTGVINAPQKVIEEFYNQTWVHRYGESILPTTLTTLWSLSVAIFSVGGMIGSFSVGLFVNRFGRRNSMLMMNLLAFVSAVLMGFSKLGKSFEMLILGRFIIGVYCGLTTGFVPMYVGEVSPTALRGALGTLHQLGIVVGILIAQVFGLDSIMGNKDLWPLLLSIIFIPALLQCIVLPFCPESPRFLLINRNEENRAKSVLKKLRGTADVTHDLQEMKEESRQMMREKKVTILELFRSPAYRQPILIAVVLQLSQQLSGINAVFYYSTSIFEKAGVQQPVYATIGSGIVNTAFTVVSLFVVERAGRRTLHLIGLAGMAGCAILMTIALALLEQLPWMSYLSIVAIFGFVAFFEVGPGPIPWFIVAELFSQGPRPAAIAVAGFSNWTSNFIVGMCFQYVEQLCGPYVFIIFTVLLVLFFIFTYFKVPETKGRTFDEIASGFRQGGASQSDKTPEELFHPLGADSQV

[2] = molecular target: Hexose transporter 1 (Plasmodium falciparum) (UniProt O97467); assay: ST_JUDE_LEISH: Cytotoxicity at 2uM final concentration against transgenic Leishmania Mexicana promastigotes LmPfHT that are glucose transport deficient and complemented with the Plasmodium falciparum hexose transporter. Activity is measured by DNA content using SYBR green in vitro
[3] = molecular target: Glucose transporter (Leishmania mexicana) (UniProt O61059); assay: ST_JUDE_LEISH: Cytotoxicity at 2uM final concentration against transgenic Leishmania Mexicana promastigotes LmGT2 that are glucose transport deficient and complemented with the L. Mexicana glucose transporter 2. Activity is measured by DNA content using SYBR green in vitro

Structure (SMILES)	inhibition [1]	inhibition [2]	inhibition [3]
COc1cc2nc(NCC3CCCCC3)nc(NCc3ccccc3)c2cc1OC	3.26%	4.81%	0.32%
CN1CCc2cc(CN3CC4(C)CC3CC(C)(C)C4)c(O)cc2C(c2ccccc2)C1 (stereo not given)	0.04%	-0.55%	-0.09%
COc1cc2nc(N3CCN(C(=O)c4ccc(N(C(=O)OC(C)(C)C)C(=O)OC(C)(C)C)cc4)CC3)nc(N)c2cc1OC	-0.43%	-0.06%	0.52%
CN1CCN(CC(=O)Nc2ccc(-c3ccc(-c4nc5ccccc5[nH]4)cc3)cc2)CC1	8.17%	6.39%	9.57%
Cc1cnc(C[S+]([O-])c2nc3cc(C(F)(F)F)ccc3[nH]2)cc1OCc1ccccc1 (stereo not given)	3.56%	4.95%	2.76%
CCN(CC)c1nc(N)c2c(N)nc3c(c2c1C#N)C(=O)CN3Cc1ccccc1	7.21%	6.8%	6.97%
CN(C)c1ccc2nc(N)nc(N)c2c1Cl	3.29%	3.16%	3.5%
CN1CCN(C(C(=O)NCc2cc(Cl)cc(Cl)c2)c2ccc(NC(=O)Nc3ccccc3)cc2)CC1 (stereo not given)	2.24%	1.94%	1.21%
CCC(C)c1ccc(O)c(NC(=O)c2cncc(Br)c2)c1 (stereo not given)	-0.89%	0.04%	-2.07%
O=C(NNC(=O)c1ccc(CCN2CCC(c3nc(COCC(F)(F)F)c(-c4ccc(F)cc4)o3)CC2)cc1)Nc1ccc(Oc2ccccc2)cc1	-0.99%	-0.56%	-0.09%
